# According to PubChem BioAssay (NCATS):
# Inconclusive results are not listed. Values without a mark were called inactive. Active and inactive are the calls of the source. The call rests on the fitted dose curve; in most records, active means well fitted inhibition curve with a large enough effect; inconclusive means small, poorly fitted or top-dose-only effect, or effect the other way; inactive means flat fitted curve, though single readings scatter.
# Biological target: D(1A) dopamine receptor (Homo sapiens) (UniProt P21728)
# Sequence (P21728 whole entry, looked up): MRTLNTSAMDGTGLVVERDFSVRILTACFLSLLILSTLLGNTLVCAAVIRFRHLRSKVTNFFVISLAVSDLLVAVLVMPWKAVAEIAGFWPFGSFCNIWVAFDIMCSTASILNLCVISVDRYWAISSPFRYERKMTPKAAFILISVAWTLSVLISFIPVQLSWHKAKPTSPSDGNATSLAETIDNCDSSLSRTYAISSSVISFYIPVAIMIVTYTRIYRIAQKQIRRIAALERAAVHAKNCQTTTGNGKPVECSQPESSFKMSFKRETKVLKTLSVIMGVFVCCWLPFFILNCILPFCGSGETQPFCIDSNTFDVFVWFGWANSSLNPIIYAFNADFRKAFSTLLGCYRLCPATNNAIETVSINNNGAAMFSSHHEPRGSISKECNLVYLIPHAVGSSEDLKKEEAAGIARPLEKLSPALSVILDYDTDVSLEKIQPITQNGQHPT
# Assay: HTS Assay for Allosteric Agonists of the Human D1 Dopamine Receptor: Primary Screen for Antagonists (AID 488983); further: nearly all actives have a fitted effect of over 65% in size
# Settings: D1 receptor cell assay, antagonist mode, qHTS titration; series mostly up to 41.8 µM; activity change, negative = inhibition: at the top concentration
# Text: Dopamine receptors (DARs) are involved in the etiology and/or therapy of a number of neuropsychiatric and endocrine disorders. For instance, all receptor-based antiparkinsonian drugs work via stimulating the […] DAR subtype whereas all FDA-approved antipsychotic agents are antagonists of this receptor. […] There are three different types of allosteric modulators that we are seeking, two of which will stimulate or augment receptor signaling, allosteric agonists and potentiators, while the third, allosteric antagonists, will attenuate receptor signaling. The present primary screening assay measures compound agonism by tracking calcium flux in a […], inducible Hek293 Trex D1 cell line.
# Freshly passaged cells are plated in 1536 well black, clear bottom plates at a density of 4000 cells/well in 3 ul of complete media containing 1x tetracycline inducer. After an overnight incubation at 30 C in 5% CO2, cells are loaded with 2 ul of the no wash Calcium Assay Kit (ABD Bioquest) and incubated at room temperature for 30 to 90 minutes. A 10 cycle (1 second/cycle) baseline measurement is taken and then the FDSS online 1536 pintool delivers 23 nl of compound library (as well as dopamine controls) to the plate. The plate is measured for kinetically at 1 cycle/sec for 180 seconds and is considered to be the agonist portion of the assay (eg, compounds which activate a positive calcium response during this portion are flagged as potential agonists). Following the 180 second read, 1 ul of an EC80 of dopamine is delivered by an onboard pipette head. Measurements are taken kinetically for an additional 180 seconds.
# On the % scale 0 is the no-effect control and ±100 the full control effect; potency means the concentration at half of the fitted maximal effect.
SMILES,"activity change, negative = inhibition [%]",Potency
Cn1c(=O)c2[nH]c(-c3ccc(S(=O)(=O)O)cc3)nc2n(C)c1=O,13.3,–
[Li+],13.1,–
O=C(O)Cc1c[nH]c2ccc(O)cc12,6.31,–
CCCCCC(O)CCCC(=O)O (stereo not given),-0.341,–
CCCCCCCCCC[Si](C)(C)CCC(=O)NC(Cc1ccc(C)cc1)c1ccccc1 (stereo not given),3.64,–
Cc1ccc2c(c1)C(N1CCN(C)CC1)=Nc1cccnc1N2,–,4470 nM (active)
C[C@]12C=CC(=O)C=C1CC[C@@H]1C2=CC[C@]2(C)[C@@H](C(=O)CN3CCN(c4cc(N5CCCC5)nc(N5CCCC5)n4)CC3)CC[C@@H]12,4.63,–
COC1(C2=NCCN2)COc2ccccc2O1 (stereo not given),-6.32,–
O=c1[nH]c2cc(Cl)ccc2c(O)c1-c1ccc(Oc2ccccc2)cc1,-2.65,–
N[C@H](C(=O)O)[C@H]1C[C@@H]1C(=O)O,-0.439,–
CC(N)=O,-2.69,–
CC(C)NC[C@H](O)COc1ccc(CC(N)=O)cc1,-0.184,–
Nc1ccc2c3c(cccc13)C(=O)NC2=O,-13.8,–
C=C1C[C@@]23CC[C@H]4[C@@](C)(CCC[C@@]4(C)C(=O)OC4OC(CO)C(O)C(O)C4O)[C@@H]2CC[C@]1(OC1OC(CO)C(O)C(O)C1OC1OC(CO)C(O)C(O)C1O)C3 (stereo not given in full),-6.79,–
CC1=C(/C=C/C(C)=C/C=C/C(C)=C\C(=O)O)C(C)(C)CCC1,2.51,–
O=C(O)/C(=C/c1c(C(=O)O)[nH]c2cc(Cl)cc(Cl)c12)c1ccccc1,3.34,–
CN1Cc2sccc2C(c2ccc(O)c(O)c2)C1 (stereo not given),–,355 nM (active)
COc1cccc(OC)c1OCCNCC1CSc2ccccc2O1 (stereo not given),–,1260 nM (active)
O=C(c1ccc2c(c1)OCCO2)N1CCCCC1,-9.21,–
CC(=O)C(C)=O,-7.59,–

SMILES,"activity change, negative = inhibition [%]",Potency
N=C(N)SCCN,-2.79,–
COc1cc(N)c(Cl)cc1C(=O)OCCN1CCCCC1,-7.96,–
CCCCCCCC/C=C\CCCCCCCC(=O)NCCc1ccc(O)c(O)c1,26.5,–
CCCCCCCCCCCCCCSCC(=O)O,-17.7,–
C[C@H](O)C(=O)C1=Nc2c(nc(N)[nH]c2=O)NC1,-1.31,–
O=C1Cc2c([nH]c3ccc(Br)cc23)-c2ccccc2N1,-21.1,–
Cn1ccnc1,6.23,–
COc1cc(C(O)C(=O)O)ccc1O (stereo not given),0.943,–
N[C@H](C(=O)O)[C@H](O)C(=O)O,4.16,–
C[C@@]1(C2CCCC2)Cc2cc(OCC(=O)O)c(Cl)c(Cl)c2C1=O,7.32,–
CCCCCCCCCC(=O)NC(CN1CCOCC1)[C@H](O)c1ccccc1 (stereo not given in full),16.6,–
Oc1ccc(/C=C/c2ccc(/C=C/c3ccc(O)cc3)c(Br)c2)cc1,24.3,–
CCCCS(=N)(=O)CC[C@H](N)C(=O)O (stereo not given in full),4.3,–
C[N+](C)(C)CC=O,5.71,–
CN(C)CCCc1cc(C(=O)Nc2ccc(-c3ccncc3)cc2)ccc1O,-24.3,–
CC(=O)/C(C)=N/O,6.28,–
Nc1ccc(-c2nc3ccc(-c4nc5ccc(N)cc5[nH]4)cc3[nH]2)cc1,-11.7,–
COC(=O)C(C)(N)Cc1ccc(O)cc1 (stereo not given),1.42,–
CC(C)NC[C@H](O)COc1cccc2ccccc12,-11.2,–
COc1cc2c(CCNC(C)=O)c[nH]c2cc1O,-5.18,–
